Shown is part of a subset that was picked to be rich in hits.
12-LOX inh: inhibitors of human 12S-lipoxygenase ALOX12; hit rate 1.1% among 580,000; AID 1671190; purified 12hLO, xylenol orange hydroperoxide absorbance; P18054; Potency, µM (titrated, usually from 108 µM), without a hit: top-dose activity change, negative = inhibition, actives largely listed as inhibitors; note: potency is the fitted concentration of half-maximal effect
Target sequence (P18054 whole entry, looked up): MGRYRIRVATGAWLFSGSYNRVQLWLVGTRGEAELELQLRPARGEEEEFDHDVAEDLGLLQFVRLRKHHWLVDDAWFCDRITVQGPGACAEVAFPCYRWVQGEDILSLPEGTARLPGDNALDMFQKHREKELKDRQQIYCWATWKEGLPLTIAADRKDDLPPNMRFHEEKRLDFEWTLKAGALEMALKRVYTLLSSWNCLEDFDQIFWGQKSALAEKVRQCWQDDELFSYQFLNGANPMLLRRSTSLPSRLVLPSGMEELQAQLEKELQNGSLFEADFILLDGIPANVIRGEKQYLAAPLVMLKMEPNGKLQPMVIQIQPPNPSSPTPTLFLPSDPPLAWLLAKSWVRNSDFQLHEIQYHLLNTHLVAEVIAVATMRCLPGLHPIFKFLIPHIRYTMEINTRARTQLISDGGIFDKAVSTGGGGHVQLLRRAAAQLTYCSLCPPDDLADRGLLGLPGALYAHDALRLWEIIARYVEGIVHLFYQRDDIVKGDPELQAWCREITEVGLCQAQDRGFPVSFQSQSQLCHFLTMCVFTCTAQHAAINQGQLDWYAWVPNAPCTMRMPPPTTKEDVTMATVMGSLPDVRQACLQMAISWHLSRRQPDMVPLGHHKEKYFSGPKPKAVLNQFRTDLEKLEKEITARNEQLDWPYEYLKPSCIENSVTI
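Purified human 12hLO at 150 nM in 25 mM Hepes, 0.01% Triton X-100, pH 7.0, preincubated 15 min at room temperature with compound. Reaction started with 40 uM arachidonic acid, 30 min at room temperature. Hydroperoxide measured by Fe-xylenol orange, 573/405 nm absorbance ratio.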
IL-1B inflam inh: inhibitors of inflammasome signaling (IL-1 beta secretion); THP-1 LPS/ATP IL-1B secretion, AlphaLISA, 16 h; stronger effect = lower value; hit rate 4.7% among 360,000; activity change, % at 57.5 µM; in the data active = activity change below about -50%; inconclusive = mostly about -30% to -49%
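Secreted IL-1B measured by AlphaLISA bead assay after 16 h compound exposure of THP-1 cells; compounds (final up to 57.5 uM) added 1 h before LPS (250 ng/mL) and ATP (1.25 mM) stimulation; lower signal means less secretion.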
DT40 TDP1 no CPT: qHTS for Inhibitors of human tyrosyl-DNA phosphodiesterase 1 (TDP1): qHTS in cells in absence of CPT; DT40 Tdp1-/- hTDP1 cells, no CPT, ATP luminescence, 48 h; Potency, µM (titrated, usually from 46.2 µM), for the others: top-dose activity change, negative = growth inhibition, usual class: inhibitors; hit rate 15% among 420,000; AID 686978, 2013; note: potency is the fitted concentration of half-maximal effect; nearly all actives have a fitted effect of over 55% in size
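No-CPT arm: Tdp1-/-;hTDP1 DT40 cells (400/well) plus compounds, incubated ≥48 hr at 37 °C. Readout CellTiter-Glo luminescence.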
TDP1 cell CPT: DT40-hTDP1 cell growth loss with CPT. AID 686979. hit rate 12% among 420,000. Potency, µM (doses to about 46.2 µM), for the others: at the top dose activity change, negative = growth inhibition, most hits filed as inhibitors. chicken DT40 Tdp1-/-;hTDP1 cells + 20 nM CPT, ATP luminescence, 48 h; note: potency is the fitted concentration of half-maximal effect; nearly all actives have a fitted effect of over 55% in size
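Chicken DT40 Tdp1-/- cells complemented with human TDP1, 400 cells/well, exposed to compounds plus 20 nM camptothecin for at least 48 h at 37 C; viability read as ATP content by CellTiter-Glo luminescence.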
HT1080 IDH1KD tx: toxicity to HT-1080 IDH1 knockdown cells (counter line). Potency, µM (highest dose often 46.1 µM), for inactives: at the highest dose activity, negative = toxicity, usual class: cytotoxic. hit rate 2% among 360,000. HT-1080 IDH1 knockdown viability, ATP luminescence, 48 h. AID 686971;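 note: potency is the fitted concentration of half-maximal effect; 0% = DMSO wells and -100% = cell-free medium wells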
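After a 2 h attachment period, IDH1KD HT-1080 cells took pin-transferred compound for 48 h at 37 °C; ATP-based luminescence after 10 min room-temperature reagent incubation reported viability.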
HT1080-NT tox: kills 2HG-producing HT-1080-NT fibrosarcoma cells | HT-1080-NT fibrosarcoma viability, CellTiter-Glo ATP luminescence, 48 h | Potency, µM (highest dose often 46.1 µM), inactives show at the highest dose activity, negative = less viability, hits mostly cytotoxic | hit rate 1.6% among 360,000;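 note: NT is the 2HG producing partner of a matched IDH1 knockdown line; potency is the fitted concentration of half-maximal effect; 0% = DMSO-treated cells and -100% = media-only wells without cells; nearly all actives have a fitted effect of over 55% in size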
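HT-1080-NT; 750 cells/well; 5% FBS RPMI; 48 h compound, 37 degrees C; CellTiter-Glo luminescence; curve fitting and curve-class assignment.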
Numbers without * were called inactive; ? = inconclusive; nt = no result given; ! = not active in a repeat; [ ] = another dose, or the depositor's remark. Unless noted, calls come from the whole dose curve; as a rule, active = well fitted curve in the direction sought with a large enough effect; inconclusive = small, poorly fitted or top-dose-only effect, or another doubt; inactive = no such curve, though single readings can be large; an effect the other way counts as inactive or inconclusive. Unless noted, % is set by controls: 0 for no effect and ±100 for the full control effect.

SMILES | 12-LOX inh | IL-1B inflam inh | DT40 TDP1 no CPT | TDP1 cell CPT | HT1080 IDH1KD tx | HT1080-NT tox
O=c1[nH]c2ccccc2n1C1CCN(C(c2ccccc2)c2nnnn2-c2ccc3c(c2)OCCO3)CC1 (stereo not drawn) | -25% | -1 | 18µM* | 18µM* | ? | ?
CC/C(=N\N1CCCCCC1)c1c(O)n(-c2ccccc2C)c(=O)[nH]c1=O | 11% | 2 | 15µM* | 21µM* | 4% | 3%
COc1ccc(-n2nnnc2C(c2cccc(OC)c2OC)N2CCC(n3c(=O)[nH]c4ccccc43)CC2)cc1 (stereo not drawn) | 2% | -22 | 5.2µM* | 8.2µM* | ? | ?
CC(CO)NC(=O)C1C=C2c3cccc4[nH]cc(c34)C[C@H]2N(C)C1 (stereo partly drawn) | nt | nt | -3% | 8% | nt | nt
Cc1ccc(N2C(=O)NC(=O)/C(=C\c3cn(CC(=O)O)c4ccccc34)C2=O)cc1 | 3% | 26 | 24% | 0% | -6% | -14%
CC(C)(C)CC(C)(C)c1ccc(O)cc1 | ? | nt | 22µM* | 14µM* | nt | nt
CCCCn1c(NS(=O)(=O)c2ccccc2)c(C(=O)OCC)c2nc3ccccc3nc21 | 0% | -23 | 21µM* | ? | -15% | ?
O=C(c1ccc(Cl)cc1)C1CCCN(Cc2cccc3cnccc23)C1 (stereo not drawn) | 9% | -7 | 6.5µM* | 21µM* | -7% | -3%
COc1ccc(N2CCN(CCc3ccncc3)CC2)cc1 | -12% | -11 | -5% | 6% | 13% | 11%
N#Cc1cccc(NC(=O)c2sc3nc4c(cc3c2N)N2CCC4CC2)c1 | -27% | nt | 13µM* | 4.1µM* | nt | nt
COc1ccc(-c2cc([C@H]3CN4CC[C@H]3C[C@@H]4CNC(=O)C3CC3)nc(C)n2)cc1OC | 35% | nt | nt | nt | nt | nt
CC(C)NCC(O)c1ccc([N+](=O)[O-])cc1 (stereo not drawn) | 1% | nt | -11% | 1% | nt | nt
CN1CCCN(C(=O)COc2ccccc2)CC1 | ? | 12 | 9% | -6% | 11% | 18%
O=c1c2ccccc2nc(/C=C/c2ccccc2)n1-c1ccccc1O | 0% | nt | 23µM* | -11% | -28% | -23%
C=CC[C@@H](CC(=O)N[C@@H](CO)Cc1ccccc1)C(=O)NCCOC(=O)[C@@H](CC=C)Cc1ccc(F)cc1 | 15% | 4 | -3% | 8% | 5% | -2%
COc1ccc(N2C(=O)/C(=C/c3ccc(OC)c(OC)c3)C(=O)NC2=S)cc1 | 50µM* | 0 | 4% | -4% | 3% | -4%
O=C1CCN(C(=O)CNC(=O)Cc2ccccc2)CC1 | -3% | 16 | 1% | 17% | 5% | 6%
CCOC(=O)Cn1cc(/C=N/NC(=O)CC#N)c2ccccc21 | 95% | -55* | -20% | 7% | 1% | ?
COC(=O)C1=C(c2ccc(F)cc2OCc2ccccc2)C[C@@H]2CC[C@H]1N2C(=O)NCc1ccccc1OC | 0% | 0 | ? | 26µM* | -12% | -5%
CN1C2CCC(C)(C)C1CC(OC(=O)C(O)(c1cccs1)c1cccs1)C2 (stereo not drawn) | -9%[22.9 µM] | nt | nt | nt | nt | nt
O=C(COc1ccccc1)N1CCN(Cc2c[nH]c3ccccc23)CC1 | -21% | 8 | 8.2µM* | 3.7µM* | -12% | -10%
CC1=CC(=O)NP(=O)(Oc2ccc3ccccc3c2)N1 (stereo not drawn) | 0% | 24 | 10µM* | 9.2µM* | -1% | 3%
O=C(Nc1cccnc1)c1ccc(Cl)c(S(=O)(=O)N2CCCCCC2)c1 | -18% | -21 | ? | ? | ? | ?
CCN1C[C@@]2(COC)CCC(OC)[C@]34C5C[C@]6(O)[C@@H](OC)C[C@](OC(C)=O)(C([C@H](OC)C23)[C@H]14)C5[C@H]6OC(=O)c1ccc(OC)cc1 (stereo partly drawn) | -2%[57.4 µM] | nt | nt | nt | nt | nt
O=C(CN1CCCCC1)c1cccc(Br)c1 | -20% | 17 | -20% | -3% | 2% | 2%
SMILES | 12-LOX inh | IL-1B inflam inh | DT40 TDP1 no CPT | TDP1 cell CPT | HT1080 IDH1KD tx | HT1080-NT tox
COP(=S)(OC)Oc1ccc(S(N)(=O)=O)cc1 | nt | nt | -4% | -7% | nt | nt
OCCCNc1ccccc1 | nt | nt | -22% | 9% | nt | nt
O=[N+]([O-])c1ccc(C(c2ccc([N+](=O)[O-])cc2)c2ccc([N+](=O)[O-])cc2)cc1 | -26% | -7 | 12µM* | 7.3µM* | ? | ?
Cc1cccc(Cn2c(=O)n(Cc3ccc(C(=O)NC4CCN(Cc5ccccc5)CC4)cc3)c(=O)c3ccccc32)c1 | -22% | nt | 3.3µM* | 4.1µM* | nt | nt
O=c1[nH]c2ccccc2n1C1CCN(C(c2cccc3ccccc23)c2nnnn2Cc2ccccc2)CC1 (stereo not drawn) | -9% | ? | 8.2µM* | 12µM* | ? | ?
COCCN1CCC(N2CCN(C(=O)Cc3c(F)cccc3Cl)CC2)C1=O (stereo not drawn) | 81% | nt | nt | nt | nt | nt
O=C1Nc2ccccc2CC12CN(Cc1ccncc1)C2 | 6%[12.5 µM] | nt | nt | nt | nt | nt
CCCCOCCCn1c(N)c(C(=O)OC(C)COC)c2nc3ccccc3nc21 (stereo not drawn) | 44% | ? | ? | ? | -21% | -25%
CC[C@]1(O)CC(O[C@@H]2CC(N(C)C)C(O)C(C)O2)c2c(cc3c(c2O)C(=O)c2c(O)cccc2C3=O)C1C(=O)OC (stereo partly drawn) | nt | nt | 0.58µM* | 0.82µM* | nt | nt
COP(=S)(OC)Oc1ccc([N+](=O)[O-])cc1 | nt | nt | 2.9µM* | 5.8µM* | nt | nt
COc1ccc(CCNc2nc3ccc(Cl)cc3n3cnnc23)cc1OC | -12% | nt | 16µM* | 18µM* | nt | nt
Cc1ccc(C)c(N2CCN(C(=O)CCS(=O)(=O)c3ccc4c(c3)oc(=O)n4C)CC2)c1 | -13% | -21 | 15µM*! | 16µM* | 1% | -13%
CC12CCC(O)CC1CCC1[C@@H]2CC(O)C2(C)C(C3=CC(=O)OC3)CCC12O (stereo partly drawn) | -6% | nt | nt | nt | nt | nt
O=C1N[C@H](Cc2ccccc2)C(=O)N2[C@@H]3[C@H](C[C@@H]12)c1ccccc1N3OOSc1ccccc1 | 2% | 0 | 18µM* | 16µM* | -15% | -1%
CCCCn1c(NC(=O)c2ccc(Br)o2)c(C(=O)OCC)c2nc3ccccc3nc21 | -10% | -7 | 21µM* | ? | -30% | ?
C#C[C@]1(O)CCC2C3C(=O)C=C4C(Cl)=CCC[C@]4(C)C3CC[C@@]21C (stereo partly drawn) | -4% | -90* | 10µM* | 16µM* | 33µM* | 10µM*

Screening results: PubChem BioAssay, National Center for Advancing Translational Sciences (NCATS)
